Experimental findings from PubChem BioAssay (NCATS) are described below.

Values without a mark were called inactive. Results filed as inconclusive are left out. Active and inactive are the calls of the source. Unless noted, calls come from the whole dose curve; as a rule, active = well fitted curve in either direction with a large enough effect (not every such curve was filed as active); inconclusive = small, poorly fitted or top-dose-only effect, or another doubt; inactive = flat fitted curve, though single readings scatter. Some results are limits rather than exact numbers.

Test [1] in a line: AP1 Signaling Pathway (AID 357). Note: % is set by controls: 0 for no effect and ±100 for the full control effect. Particulars: ME-180 AP-1-bla reporter, EGF-induced, beta-lactamase ratio, 5 h; at 17.2 µM (top of the series) unless noted. The method, boiled down: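 ME-180 cells with beta-lactamase reporter under AP-1 response element, stimulated with EC50 EGF; compounds tested in titration series, 5 h at 37 °C. CCF4 substrate added 2.5 h at room temperature; 460/530 nm emission ratio gave %activity and AC50.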

A short description of test [2]: NFAT Signaling Pathway (AID 444).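 Note: carbachol stimulus at about its EC50 of 1 µM final; % is set by controls: 0 for no effect and ±100 for the full control effect.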 Conditions: Jurkat NFAT-bla M1, carbachol, beta-lactamase ratio, 5 h; at 17.2 µM (top of the series) unless noted. The method, boiled down:
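Jurkat cells carrying an NFAT-driven β-lactamase reporter and co-transfected muscarinic M1 receptor were treated with compound plus carbachol (1 uM final, an EC50 level) for 5 h at 37 °C. CCF4 loading followed for 1 h at RT; 460/530 nm ratio gave %activity.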

For test [3], the target named is Glucocorticoid receptor (Homo sapiens) (UniProt P04150). Nature of the test: GR-GFP Redistribution (AID 450;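 active = compounds whose dose series gives a full or clear partial fitted curve of increased nuclear translocation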; note: potency is the fitted concentration of half-maximal effect). Conditions: U2OS GR-GFP nuclear translocation, laser cytometry, 2 h.
Chain of Glucocorticoid receptor (Homo sapiens) (P04150 whole entry, looked up, the tested form may be a part): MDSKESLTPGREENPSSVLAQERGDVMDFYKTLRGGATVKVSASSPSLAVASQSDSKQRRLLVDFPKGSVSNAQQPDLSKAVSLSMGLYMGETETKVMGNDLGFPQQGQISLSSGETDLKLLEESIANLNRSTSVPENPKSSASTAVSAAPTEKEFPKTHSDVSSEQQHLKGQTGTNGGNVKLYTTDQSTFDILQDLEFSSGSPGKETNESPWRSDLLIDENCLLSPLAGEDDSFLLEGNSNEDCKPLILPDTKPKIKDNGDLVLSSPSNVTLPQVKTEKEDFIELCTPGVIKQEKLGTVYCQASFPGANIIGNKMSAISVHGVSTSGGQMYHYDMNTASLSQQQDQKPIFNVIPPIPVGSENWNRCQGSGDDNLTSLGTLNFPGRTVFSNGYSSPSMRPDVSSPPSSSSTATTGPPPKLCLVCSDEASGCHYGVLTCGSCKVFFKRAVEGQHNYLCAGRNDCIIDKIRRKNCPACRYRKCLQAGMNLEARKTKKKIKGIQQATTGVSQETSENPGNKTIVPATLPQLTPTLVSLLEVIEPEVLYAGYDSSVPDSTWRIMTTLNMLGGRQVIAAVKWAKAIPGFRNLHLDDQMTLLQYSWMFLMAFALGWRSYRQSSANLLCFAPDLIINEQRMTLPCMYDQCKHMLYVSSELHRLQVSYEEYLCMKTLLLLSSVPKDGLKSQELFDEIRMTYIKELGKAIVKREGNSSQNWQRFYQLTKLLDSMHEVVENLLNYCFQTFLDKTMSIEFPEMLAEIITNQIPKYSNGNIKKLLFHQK
Test [4] shares this target. Briefly: GR-EFC Redistribution (AID 451; calls by dose curve; note: potency is the fitted concentration of half-maximal effect). Particulars: CHO-K1 GR-EFC translocation, beta-gal luminescence, 2 h. The gist of the method: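 CHO-K1 cells stably expressing nuclear-localized β-gal enzyme acceptor and GR fused C-terminally to the enzyme donor fragment; ligand-driven nuclear translocation restores β-gal by complementation. Compounds titrated up to 46 uM final, 2 h at 37 °C; luminescence read.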

The target of test [5] is 3',5'-cyclic-AMP phosphodiesterase 4B (Homo sapiens) (UniProt Q07343). Nature of the test: qHTS Assay for Inhibitors of PDE-IV (AID 607; active = well fitted activation curve with a large enough effect in the main read-out, with a control signal flat, not every such curve was filed as active; note: % of control where 0% means no effect). The gist of the method: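 Cell-based read-out of cAMP via a modified cyclic nucleotide-gated channel and membrane potential dye (535/590 nm) in HEK293 cells expressing PDE4 endogenously. Compounds tested up to 22.9 uM final; 100 uM RO 20-1724 reference.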
Chain of 3',5'-cyclic-AMP phosphodiesterase 4B (Homo sapiens) (Q07343 whole entry, looked up): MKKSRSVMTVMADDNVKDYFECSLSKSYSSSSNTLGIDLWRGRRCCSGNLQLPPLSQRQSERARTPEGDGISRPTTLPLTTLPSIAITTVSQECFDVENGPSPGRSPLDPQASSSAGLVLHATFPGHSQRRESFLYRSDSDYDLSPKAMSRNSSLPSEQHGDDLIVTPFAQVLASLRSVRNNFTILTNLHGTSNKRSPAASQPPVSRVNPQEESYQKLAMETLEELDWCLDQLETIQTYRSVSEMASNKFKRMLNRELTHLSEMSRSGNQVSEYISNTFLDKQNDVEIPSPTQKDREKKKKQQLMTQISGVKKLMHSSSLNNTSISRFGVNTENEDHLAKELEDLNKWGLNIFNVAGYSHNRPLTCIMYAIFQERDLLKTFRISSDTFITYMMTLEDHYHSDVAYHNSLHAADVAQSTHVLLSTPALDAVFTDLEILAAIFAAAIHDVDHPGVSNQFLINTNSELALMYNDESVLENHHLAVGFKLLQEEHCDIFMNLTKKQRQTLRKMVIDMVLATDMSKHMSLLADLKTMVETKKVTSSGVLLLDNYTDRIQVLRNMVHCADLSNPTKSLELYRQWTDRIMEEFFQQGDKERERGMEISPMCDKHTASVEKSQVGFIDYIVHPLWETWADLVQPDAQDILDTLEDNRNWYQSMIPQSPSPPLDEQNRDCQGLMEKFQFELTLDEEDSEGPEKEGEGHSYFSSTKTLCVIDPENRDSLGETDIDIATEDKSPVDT

In test [6] the target is Guanine nucleotide-binding protein G(i) subunit alpha-1 (Homo sapiens) (UniProt P63096). Briefly: qHTS Assay for Inhibitors of RGS12 GoLoco Motif Activity (Green Fluorophore) (AID 879; active = well fitted curve in the direction sought with a large enough effect; an effect the other way counts as inactive or inconclusive; note: potency is the fitted concentration of half-maximal effect). The method, boiled down:
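A drop in FITC polarization marked displacement of the FITC-tagged RGS12 GoLoco peptide (10 nM) from Gαi1 (50 nM). Compounds were incubated 10 min at room temperature in Tris pH 7.5 buffer containing 150 mM NaCl, 0.1 mM GDP and 0.05% NP40; unlabeled peptide titration served as control.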
On the technique in general: In qHTS, concentration-response curves come from the screen itself.

In test [7] the target is Cytochrome P450 3A4 (Homo sapiens) (UniProt P08684). Briefly: qHTS Assay for Activators of Cytochrome P450 3A4 (AID 885; active = well fitted curve in the direction sought with a large enough effect; an effect the other way counts as inactive or inconclusive; note: nearly all actives have a fitted effect of over 65% in size). The gist of the method: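 Luminescent readout of luciferin formed from 25 uM Luciferin-PPXE (KM level) by 20 nM CYP3A4 in 200 mM KPO4, with 60 min NADPH-driven reaction at room temperature after 10 min compound exposure. Ketoconazole (57 uM) defined 100% inhibition.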
Chain of Cytochrome P450 3A4 (Homo sapiens) (P08684 whole entry, looked up): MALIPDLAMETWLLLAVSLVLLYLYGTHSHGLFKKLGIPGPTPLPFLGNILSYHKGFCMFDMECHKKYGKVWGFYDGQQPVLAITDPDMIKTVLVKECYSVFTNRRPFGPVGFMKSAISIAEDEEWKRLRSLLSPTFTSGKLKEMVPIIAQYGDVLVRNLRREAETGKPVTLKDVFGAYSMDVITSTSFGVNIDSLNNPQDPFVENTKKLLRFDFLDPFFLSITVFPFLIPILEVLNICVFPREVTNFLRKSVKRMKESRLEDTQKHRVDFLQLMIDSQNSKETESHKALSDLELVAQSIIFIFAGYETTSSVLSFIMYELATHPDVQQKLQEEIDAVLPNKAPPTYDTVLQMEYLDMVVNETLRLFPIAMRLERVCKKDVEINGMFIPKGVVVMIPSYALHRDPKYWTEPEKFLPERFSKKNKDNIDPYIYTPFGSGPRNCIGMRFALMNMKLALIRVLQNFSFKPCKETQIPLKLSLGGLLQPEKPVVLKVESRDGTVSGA

Test [8] concerns the target Cytochrome P450 2D6 (Homo sapiens) (UniProt P10635). Briefly: qHTS Assay for Inhibitors and Substrates of Cytochrome P450 2D6 (AID 891; active = well fitted curve in the direction sought with a large enough effect; an effect the other way counts as inactive or inconclusive;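 note: luciferin methyl ether substrate demethylated by CYP2D6 with NADPH regeneration; % is set by controls: 0 for no effect and ±100 for the full control effect; nearly all actives have a fitted effect of over 60% in size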). The method, boiled down:
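Luminescent read-out of luciferin formed by 5 nM human CYP2D6 demethylating 30 uM Luciferin-ME EGE (Km level) over 60 min at room temperature after NADPH regeneration addition. Data normalized to full inhibition by 1.43 uM quinidine.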

The target in test [9] is Cytochrome P450 2C19 (Homo sapiens) (UniProt P33261). Nature of the test: qHTS Assay for Inhibitors and Substrates of Cytochrome P450 2C19 (AID 899; active = well fitted curve in the direction sought with a large enough effect; an effect the other way counts as inactive or inconclusive; note: % is set by controls: 0 for no effect and ±100 for the full control effect; nearly all actives have a fitted effect of over 60% in size). The method, boiled down:
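Human CYP2C19 (5nM) with Luciferin-H EGE at 10uM (its KM) in 50mM KPO4 was preincubated with compound for 10 min at 37C. NADPH regeneration started a 60 min 37C reaction. Luciferin was read by luminescence, normalized to 57uM ketoconazole.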

The nature of test [10]: qHTS Assay for Identification of Small Molecule Antagonists for Thrombopoietin (TPO) Signaling Pathway (AID 918; active = well fitted curve in the direction sought with a large enough effect; an effect the other way counts as inactive or inconclusive; note: potency is the fitted concentration of half-maximal effect; nearly all actives have a fitted effect of over 60% in size). Conditions: TPO-dependent cell signaling reporter, antagonist mode. The gist of the method: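 Inhibitors of TPO signaling are sought by stimulating IL-3-starved murine Ba/F3 cells (human TPO receptor, Glycoprotein IIb-driven luciferase) with TPO at its EC50 of 26 pM alongside compound. After 24 hrs at 37 C, reporter luminescence is measured.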

The target in test [11] is Muscarinic acetylcholine receptor M1 (Rattus norvegicus) (UniProt P08482). Nature of the test: qHTS Assay for Antagonists of Acetylcholine Muscarinic M1 Receptor: Kinetic Measurement of Intracellular Calcium Response (AID 943; active = well fitted curve in the direction sought with a large enough effect; an effect the other way counts as inactive or inconclusive;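 note: Fluo-4 calcium signal as peak divided by basal fluorescence over 4 min; nearly all actives have a fitted effect of over 75% in size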). The method, boiled down: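 Antagonism is measured as inhibition of the carbachol-evoked calcium rise in CHO cells transfected with rat M1. Cells are dye-loaded, exposed to compound for 10 min, then stimulated with 100 nM carbachol (EC80).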
Chain of Muscarinic acetylcholine receptor M1 (Rattus norvegicus) (P08482 whole entry, looked up): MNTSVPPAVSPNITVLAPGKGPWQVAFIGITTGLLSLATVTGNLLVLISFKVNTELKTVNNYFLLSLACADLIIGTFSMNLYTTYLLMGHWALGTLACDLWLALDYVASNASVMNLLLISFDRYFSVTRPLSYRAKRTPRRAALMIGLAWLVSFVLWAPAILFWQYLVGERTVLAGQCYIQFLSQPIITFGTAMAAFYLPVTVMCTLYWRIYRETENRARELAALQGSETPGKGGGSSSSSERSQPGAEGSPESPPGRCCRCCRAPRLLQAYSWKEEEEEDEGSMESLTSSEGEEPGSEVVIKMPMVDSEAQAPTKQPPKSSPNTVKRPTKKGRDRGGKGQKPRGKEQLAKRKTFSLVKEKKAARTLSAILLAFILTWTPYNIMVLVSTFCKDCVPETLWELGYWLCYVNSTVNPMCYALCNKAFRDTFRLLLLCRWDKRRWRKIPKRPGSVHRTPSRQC

Test [12] shares this target. Briefly: qHTS Assay for Antagonists of Acetylcholine Muscarinic M1 Receptor: Measurement of IP-One Response (AID 944; active = well fitted curve in the direction sought with a large enough effect; an effect the other way counts as inactive or inconclusive; note: nearly all actives have a fitted effect of over 75% in size). The method, boiled down: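 Antagonist mode with rat M1 receptor transfected into CHO cells. Compound is added first for 10 min, carbachol at its EC80 follows for 30 min, and lysis reagents then allow TR-FRET detection of accumulated IP1.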
Test [13] concerns the target Pyruvate kinase (Leishmania mexicana) (UniProt Q27686). Briefly: qHTS Validation Assay for Inhibitors of Leishmania Mexicana Pyruvate Kinase (AID 945; active = well fitted curve in the direction sought with a large enough effect; an effect the other way counts as inactive or inconclusive;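 note: 0% = DMSO only neutral control wells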). The method, boiled down: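 Eight-point qHTS titrations in triplicate, data normalized to DMSO neutral control. Reaction: 0.2 nM LmPYK E451W mutant, 0.5 mM PEP, 0.1 mM ADP, 7 mM MgCl2, pH 7.2, one hour at room temperature; luminescent ATP detection.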

The target of test [14] is Alpha-galactosidase (Coffea arabica) (UniProt Q42656). Nature of the test: Counterscreen for Glucocerebrosidase Inhibitors: qHTS Assay for Coffee Bean alpha-Galactosidase at pH 4.5 (AID 957; active = well fitted curve in the direction sought with a large enough effect; an effect the other way counts as inactive or inconclusive;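 note: plate controls were enzyme alone for no effect and no enzyme for full effect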). The gist of the method: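 Enzyme is added first (2 nM final), then compounds titrated from 0.7 nM to 77 uM, then 80 uM 4-methylumbelliferyl alpha-D-galactopyranoside; after 20 min at room temperature a pH 10 NaOH/glycine stop precedes fluorescence reading at 365/440 nm.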
Chain of Alpha-galactosidase (Coffea arabica) (Q42656 whole entry, looked up): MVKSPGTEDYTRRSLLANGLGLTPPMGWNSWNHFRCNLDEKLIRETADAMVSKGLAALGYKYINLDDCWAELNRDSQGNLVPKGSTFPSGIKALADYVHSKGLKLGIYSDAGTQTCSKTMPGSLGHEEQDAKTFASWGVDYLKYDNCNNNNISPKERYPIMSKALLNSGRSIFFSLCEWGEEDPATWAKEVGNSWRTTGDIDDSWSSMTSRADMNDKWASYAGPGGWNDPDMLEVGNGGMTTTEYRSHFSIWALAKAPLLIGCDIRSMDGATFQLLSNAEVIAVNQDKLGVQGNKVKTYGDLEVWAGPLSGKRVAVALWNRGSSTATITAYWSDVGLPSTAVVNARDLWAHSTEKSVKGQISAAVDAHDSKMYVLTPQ
On the technique in general: Counterscreens check selectivity or assay interference.

Test [15] addresses Pyruvate kinase PKM (Homo sapiens) (UniProt P14618). Nature of the test: qHTS Assay for Inhibitors of Human Muscle Pyruvate Kinase (AID 958; active = well fitted curve in the direction sought with a large enough effect; an effect the other way counts as inactive or inconclusive). The gist of the method: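 Luminescence from a luciferase ATP-detection/stop reagent reported PKM2 activity. Reactions contained 0.1 nM purified human enzyme, 0.5 mM PEP, 0.1 mM ADP and 7 mM MgCl2 at pH 7.2, run 1 h at RT.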
Test [16] addresses Alpha-galactosidase A (Homo sapiens) (UniProt P06280). Briefly: Counterscreen for Glucocerebrosidase Inhibitors: qHTS Assay for Human alpha-Galactosidase at pH 4.5 (AID 992; active = well fitted curve in the direction sought with a large enough effect; an effect the other way counts as inactive or inconclusive; note: 0% is about no effect). The gist of the method: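 Fluorogenic 1536-well qHTS at pH 4.5 (citrate, Tween-20): 2 nM enzyme, 80 uM 4-MU-alpha-galactoside, 20 min room temperature, NaOH/glycine stop. Titration 0.7 nM to 77 uM, data normalized to no-enzyme and full-activity controls, Hill-fitted AC50.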

Test [17] addresses alpha-glucosidase (Oryza sativa, rice) (UniProt Q653V4). Briefly: Counterscreen for Glucocerebrosidase Inhibitors: qHTS Assay for Rice alpha-Glucosidase at pH 5.0 (AID 997; active = well fitted curve in the direction sought with a large enough effect; an effect the other way counts as inactive or inconclusive;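 note: 0% = full activity with enzyme and -100% = basal without enzyme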). The gist of the method:
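Endpoint fluorogenic assay at pH 5.0: compounds (0.7 nM to 77 uM) titrated against 4 nM rice enzyme and 400 uM 4-MU-alpha-glucoside for 20 min at room temperature; NaOH/glycine stop, read ex 365/em 440 nm, Hill-fitted AC50.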

A short description of test [18]: Stat Signaling Pathway (AID 446).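 Note: ME-180 cervical cancer cells given 40 pM IL-6 alongside compound; SIE-controlled beta-lactamase reporter measured as 460/530 nm FRET emission ratio; % is set by controls: 0 for no effect and ±100 for the full control effect.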 The gist of the method: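 FRET read-out (405 nm excitation, 460/530 nm emission) of a beta-lactamase reporter under a STAT-inducible element in ME-180 cervical carcinoma cells. Cells with compound receive 40 pM IL-6 for 5 h. Values are normalised to AC90 stimulation and AC90 JAK-inhibitor controls.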
A short description of test [19]: qHTS Assay for Identification of Small Molecule Agonists for Thrombopoietin (TPO) Signaling Pathway (AID 917; active = well fitted curve in the direction sought with a large enough effect; an effect the other way counts as inactive or inconclusive; note: % is set by controls: 0 for no effect and ±100 for the full control effect). The gist of the method: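 First, Ba/F3 cells with human TPO receptor were held overnight without IL-3. Next, compounds and TPO (26 pM final) were added. After 24 hrs at 37 C, luciferase detection reagent was added and luminescence measured following 10 min at room temperature.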

For test [20], the target named is Pyruvate kinase PKM (Homo sapiens) (UniProt P14618). Briefly: qHTS Assay for Activators of Human Muscle Pyruvate Kinase (AID 954; active = well fitted curve in the direction sought with a large enough effect, not every such curve was filed as active;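 note: 0% = uninhibited enzyme and -100% = no enzyme or full thiadiazolimine inhibition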). The gist of the method: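 ATP production by PKM2 detected via luciferase luminescence after 1 h room-temperature reaction (0.1 nM enzyme, PEP at Km 0.5 mM, ADP 0.1 mM, pH 7.2 imidazole buffer). Inhibition scaled to no-enzyme control; activation referenced to 0.3 nM enzyme wells.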
Chain of Pyruvate kinase PKM (Homo sapiens) (P14618 whole entry, looked up): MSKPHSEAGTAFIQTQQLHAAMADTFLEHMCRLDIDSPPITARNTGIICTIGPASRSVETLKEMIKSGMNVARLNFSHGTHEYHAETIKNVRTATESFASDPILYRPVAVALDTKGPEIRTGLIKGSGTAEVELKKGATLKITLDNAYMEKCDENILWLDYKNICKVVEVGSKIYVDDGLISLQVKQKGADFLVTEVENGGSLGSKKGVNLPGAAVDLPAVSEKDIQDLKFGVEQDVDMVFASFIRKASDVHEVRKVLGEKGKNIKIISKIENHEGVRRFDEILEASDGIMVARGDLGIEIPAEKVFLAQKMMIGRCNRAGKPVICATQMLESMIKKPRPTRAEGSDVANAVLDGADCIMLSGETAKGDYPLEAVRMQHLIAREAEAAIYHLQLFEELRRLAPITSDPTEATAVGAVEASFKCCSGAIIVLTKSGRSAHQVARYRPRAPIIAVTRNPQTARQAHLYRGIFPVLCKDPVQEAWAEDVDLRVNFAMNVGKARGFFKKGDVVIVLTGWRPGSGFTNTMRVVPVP

Test [21] concerns the target Alpha-galactosidase (Coffea arabica) (UniProt Q42656). Nature of the test: Counterscreen for Glucocerebrosidase Inhibitors: qHTS Assay for Coffee Bean alpha-Galactosidase at pH 5.9 (AID 998; active = well fitted curve in the direction sought with a large enough effect; an effect the other way counts as inactive or inconclusive;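 note: plate controls were uninhibited enzyme for no effect and no-enzyme basal signal for full effect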). The gist of the method:
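In 50 mM citric acid pH 5.9 with 0.005% Tween-20, coffee bean enzyme hydrolyses 80 uM 4-MU alpha-D-galactopyranoside over 20 min at RT. Activity is normalized to controls; AC50 comes from Hill-modelled concentration-response data.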

The nature of test [22]: qHTS Assay for Identification of Small Molecule Agonists for Hypoxia Response Element Signaling Pathway (AID 914; active = well fitted activation curve with a large enough effect in the signal ratio, with a control signal flat, not every such curve was filed as active; the % refers to the signal ratio; note: % of control where 0% means no effect). Particulars: ME-180 (cervical carcinoma) HRE-bla reporter, beta-lactamase ratio, CoCl2, 17 h; activation: active compounds read high. The gist of the method:
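HRE-bla ME-180 cells with beta-lactamase reporter under hypoxia response element, compounds with EC50 CoCl2 for 17 hours at 37 C. CCF4 substrate, 460nm/530nm emission ratio gave %Activity; AC50 from titration series.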

Chain of Pyruvate kinase (Leishmania mexicana) (Q27686 2-499 E452W): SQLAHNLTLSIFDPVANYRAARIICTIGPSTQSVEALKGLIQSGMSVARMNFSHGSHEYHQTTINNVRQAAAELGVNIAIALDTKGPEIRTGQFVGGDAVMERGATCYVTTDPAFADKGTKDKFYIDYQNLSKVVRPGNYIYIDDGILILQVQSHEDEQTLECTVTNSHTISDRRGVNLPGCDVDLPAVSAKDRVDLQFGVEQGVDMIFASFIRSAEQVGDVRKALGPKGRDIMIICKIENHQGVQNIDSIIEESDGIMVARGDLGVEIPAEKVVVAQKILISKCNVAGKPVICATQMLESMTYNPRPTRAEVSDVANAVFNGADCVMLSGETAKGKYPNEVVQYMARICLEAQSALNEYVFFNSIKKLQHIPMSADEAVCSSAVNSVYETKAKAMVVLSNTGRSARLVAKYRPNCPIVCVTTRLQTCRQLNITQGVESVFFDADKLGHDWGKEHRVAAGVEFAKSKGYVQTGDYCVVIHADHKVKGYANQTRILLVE
Chain of Guanine nucleotide-binding protein G(i) subunit alpha-1 (Homo sapiens) (P63096 whole entry, looked up): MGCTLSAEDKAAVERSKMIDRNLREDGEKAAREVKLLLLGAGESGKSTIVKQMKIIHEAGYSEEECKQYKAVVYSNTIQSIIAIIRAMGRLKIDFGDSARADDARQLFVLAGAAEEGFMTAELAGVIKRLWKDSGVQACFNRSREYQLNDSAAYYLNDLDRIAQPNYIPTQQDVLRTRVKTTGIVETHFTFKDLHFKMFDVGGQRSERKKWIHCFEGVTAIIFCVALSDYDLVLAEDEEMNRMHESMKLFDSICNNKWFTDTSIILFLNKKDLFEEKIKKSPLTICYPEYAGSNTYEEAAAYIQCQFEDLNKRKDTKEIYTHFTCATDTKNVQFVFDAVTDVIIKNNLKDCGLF
Chain of Alpha-galactosidase A (Homo sapiens) (P06280 whole entry, looked up): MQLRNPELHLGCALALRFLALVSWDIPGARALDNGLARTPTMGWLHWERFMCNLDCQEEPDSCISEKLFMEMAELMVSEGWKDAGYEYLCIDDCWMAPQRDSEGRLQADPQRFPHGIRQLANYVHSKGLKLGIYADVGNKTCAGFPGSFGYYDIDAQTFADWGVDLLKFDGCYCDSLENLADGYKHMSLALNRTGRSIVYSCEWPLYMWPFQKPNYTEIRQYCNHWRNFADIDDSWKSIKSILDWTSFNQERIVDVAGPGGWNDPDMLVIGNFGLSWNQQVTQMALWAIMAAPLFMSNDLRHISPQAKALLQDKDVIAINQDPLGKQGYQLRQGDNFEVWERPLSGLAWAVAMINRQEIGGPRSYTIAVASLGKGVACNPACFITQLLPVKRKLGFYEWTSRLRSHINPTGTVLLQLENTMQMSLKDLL

As for `N[C@@H](Cc1cc(O)c(O)cc1O)C(=O)O`, the activity change, negative = inhibition in test [1] is -19.5% [at 38 µM]; in test [2], 3.11% [at 38 µM]. Besides, the Potency was greater than 46 µM in [3], greater than 46 µM in test [4], 15.8 µM (active) in test [6] and 12.6 µM (active) in [10]. Besides, the compound was classed as inactive in [5], in [14], in test [16] and in test [17]. Also, the Potency result in test [7], in test [8], in test [9], in test [11], in test [12] and in test [13] was “inactive” throughout. The Potency entry in test [15] was “inactive”.

With `CCC(=NCCN1CCCCC1)c1c(O)n(C)c(=O)n(C)c1=O`, the activity change, negative = inhibition in test [1] was 9.93%. Moreover, in [18], the compound was called inactive. The Potency in test [3] is greater than 20.6 µM.

With `C=CCN1CC[C@]23c4c5ccc(O)c4O[C@@H]2C(=O)CC[C@@]3(O)[C@H]1C5`, the activity change, negative = inhibition in test [1] was 3.28% [at 38 µM]; in test [2], -0.768% [at 38 µM]. Further, the call in test [18], in test [5], in [19], in test [20], in test [16] and in [17] was inactive. Moreover, the compound was called inactive in test [21]. Further, the Potency result in [6] and in test [13] was “inactive” in each case.

Consider `O=[N+]([O-])c1ccc(O[C@H]2O[C@@H](CO)[C@@H](O)[C@@H](O)[C@@H]2F)c([N+](=O)[O-])c1`, for which the figures for the activity change, negative = inhibition in test [1] and in test [2] were -3.88% [at 38 µM] and 14.6% [at 38 µM], respectively. The compound was called inactive in test [18], in [5], in [20], in test [16], in test [17] and in test [21]. Besides, the Potency in test [3] and in test [4] was greater than 46 µM in each case. Besides, the Potency entry in test [6], in test [12] and in [13] was “inactive” in each case.

In the case of `CNCCc1nc(N)n[nH]1`, the activity change, negative = inhibition in test [1] was 16.9%; in test [2], -10.7%. Moreover, in test [18], the compound was classed as inactive. In addition, the Potency in test [3] is greater than 20.6 µM. In addition, the activation in test [22] was 12.1%.

`CC1(C)CC(n2[nH]c(=O)c3c2NC(=O)CSC3c2ccccc2)CCO1` (stereo unspecified): the figures for the activity change, negative = inhibition in test [1] and in test [2] were 0.712% and -1.52%, respectively. For the same compound, the call in [18] was inactive. In addition, in test [3], the Potency was greater than 20.6 µM. In addition, the activation in test [22] is 18.8%.

For `Cc1c(N=Cc2c(O)n(Cc3ccco3)c(=O)[nH]c2=O)c(=O)n(-c2ccccc2)n1C`, in [1], the activity change, negative = inhibition is -3.26%. In test [18], the compound was called inactive. The Potency in test [3] was greater than 20.6 µM.

As to `CCCCCCn1c(O)c(C=Nc2c(C)n(C)n(-c3ccccc3)c2=O)c(=O)[nH]c1=O`, in test [1], the activity change, negative = inhibition is -18.8%. The call in test [18] was inactive. Moreover, the Potency in [3] is greater than 20.6 µM.

For `C=CCn1c(O)c(C=Nc2ccc(N(CC)CC)cc2)c(=O)[nH]c1=O`, the activity change, negative = inhibition in test [1] was -13.2%. For the same compound, the result in test [18] was inactive. Further, the Potency in [3] was greater than 20.6 µM.

For `COC(=O)C(O)(c1ccc(NC(=O)c2ccco2)c(OC)c1)C(F)(F)F` (stereo unspecified), the activity change, negative = inhibition was -12.5% in test [1] and 4.31% in test [2]. The Potency in [3] was greater than 20.6 µM.
